Measurements reported in PubChem BioAssay AID1508600 (Functional Genomics Laboratory (NCATS/FGL), 2020).
The whole screen tested about 53,000 sequences, of which about 3,700 (7%) were called active. This excerpt belongs to a sample that is enriched for actives. Values without a mark were called inactive.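 Rule for the calls: active = gene knockdowns whose robust z-score for IL-1 alpha signal is at least 2 or at most -2, so actives lie on both sides; inactive = the rest.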

Assay: Components of the Cytosolic LPS Sensing Pathway: Gene Identification via Genome-wide siRNA Screen;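 note: robust z of the log signal after scaling to non-targeting control siRNA wells of the plate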
Conditions: RAW264.7 macrophages, IL-1a HTRF, actives lie on both sides, screened at 100 nM (by protocol), cells primed 5 h with Pam3CSK4 first
In short: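 IL-1a HTRF of supernatants after 24 hour LipidA transfection of Pam3CSK4-primed (5 hours) RAW264.7 cells, 48h post-siRNA transfection (100 nM). Scores: percent of plate negative-control median, then log-based robust z-score.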

Row | Sequence | z-score
1 | GCCGAUUCUCAUAUUUGACTT against Exo1 | -0.742
2 | CCAACACUAUUACUGUAAATT against Arg2 | 0.159
3 | GUCAUGGUAGGGAUUUACATT against Taar4 | -2.83 (active)
4 | GCUGAUCGCUUUGAUUCGATT against Fkbp11 | -0.495
5 | GCAGUCUUUUGGAUAGGUUTT against Ccni | 0.86
6 | GCAAUUCCUCUUUUAGUCCTT against Spag6l | -1.38
7 | GCAAUGUGCACGAUGAUGATT against Pik3cg | -0.79
8 | GGUGCUAAAUAAGACAAUGTT against Psma4 | -1.76
9 | CCUAAUGUACACUAACUAUTT against Hsd17b14 | 1.84
10 | GGAGGGUAUUAGUGCACUGTT against Ptpn1 | -0.111
11 | GGCUGUGCAAGCAAAACCUTT against Mad1l1 | -1.43
12 | GCAGAAGGUACUACUAUCGTT against Rcsd1 | 0.669
13 | GUUCCACCAGAUUUUCUAATT against Vmn1r28 | 2.6 (active)
14 | GGAGCUCCUGAACAGGAUCTT against Gpr26 | 2.13 (active)
15 | GGGCAAUGUGUUUAUGUAUTT against Tmem30a | -0.264
16 | GAAUGAACUGCUGAAAAAGTT against Klra16 | 0.462
17 | GCACUGUGACGAUACAAGATT against Asb1 | -1.17
18 | CCAGAUUCUAUAAUAGAGUTT against Gabrp | -0.232
19 | GGUUGUCAUAAUCUUGUUATT against Irgq | -0.59
20 | GGACCUGAACGAUCUCGUUTT against Cyp4a12a | 1.65
21 | GCUAGCAGAGAUACAAUGUTT against Rasal3 | 3 (active)
22 | GCCAUGUUCCCAUUUAACUTT against A730018C14Rik | 1.34

Row | Sequence | z-score
23 | GGACAAAGUCUAGAAACUATT against Lrrc2 | 0.26
24 | CCUGCACAACUGGAAACCUTT against Nectin2 | -2.16 (active)
25 | CCUCAAAUUAGUGCAGUUATT against Dnah8 | 0.661
26 | GGAAAACCAUGAAGCCAUGTT against Dnase1l3 | 0.69
27 | GGUUCAAGUGACCAAGUUCTT against Odf3 | -0.487
28 | GGGUUUUGGAUGGCGAAUATT against Lgals7 | -0.0835
29 | GGUGCAGAGAAGUGUAACATT against Slc25a21 | -1.6
30 | GGCCGUGUGCAUCUUUGUGTT against Gpr20 | 1.43
31 | GGUCAUCAGAAUGUGAAAATT against Zfp354a | 0.232
32 | GCUAACAUUGUAAAUGCACTT against Dmrta1 | 0.467
33 | GGAGAAAGUGGACAGGGCUTT against Jph4 | 0.00563
34 | GGACUCCAACCACACUAUCTT against Rab4b | 0.847
35 | GGACAUAAGAGAAUGGUCATT against Lpp | 2.07 (active)
36 | GGGAAGAUGUGGAUGUCAUTT against Oprk1 | -1.05
37 | GCCCAAUCUACACAGACCATT against Slc7a13 | -0.939
38 | CCUUUCCAAACACCUAUAATT against Sox6 | -1.2
39 | GGCUCCUGGUUCUACAUCCTT against Itpr2 | -2.54 (active)
40 | CCUUGAGUGAAAGAAUUGATT against Tmprss11d | -0.609
41 | CCUGUCACAGAUGUAUGUGTT against Rnf149 | 0.331
42 | GGAGCUCUUUUUGAACACUTT against Sgcg | 0.946
43 | CGGAUCUGAGAUAAAGACGTT against Arsj | 1
44 | GCACAGUGUAACUUAGGGCTT against Cenpb | -0.525

Row | Sequence | z-score
45 | CGCAGAGAAGGUCAUUAAATT against Il1f5 | 0.519
46 | GGAAUACGAAGAGAUUAUATT against Zw10 | 0.65
47 | GGUUCUUCAGGCCACUGAUTT against Dnaaf2 | 0.982
48 | GGGACAGUUUUCGGACUUCTT against S1pr4 | -0.362
49 | GCUGUACGUAGAUUCCAGATT against Mmp21 | 1.48
50 | GGGAGACUGUGAAGCUUUATT against Elk4 | 3.22 (active)
51 | GCUGAGUCCAUGUCUGUUGTT against Coro2a | -0.119
52 | CGAACAGAGUCUAAUCUCATT against Ptpn1 | 1.69
53 | GGAUUCUGAGAAAUCAAGATT against Serpinb12 | -0.376
54 | GGAUAAUGAUGUGAAAGGCTT against Mrps30 | 0.984
55 | CCACUUUAAAGGCUCUUCUTT against H3c8 | -2.17 (active)
56 | GGGAGACUUCGAAUAUUUATT against Uroc1 | -0.183
57 | CGGAUCUUGUCAAUAACCATT against Angptl1 | 0.295
58 | CCGUAGAGAUCAACAACACTT against Npepl1 | 0.799
59 | GGCAUUACAGUGUUUCUGCTT against Tgfbr1 | -0.288
60 | GGAUGGACUCUGUUCCUGUTT against Susd2 | 0.956
61 | GGAGCUGCUAUGUACACAUTT against Bptf | 0.364
62 | CCAGUCCAUUGAAUAGUUCTT against Papola | 0.329
63 | GGGCAAAAUAUAGCAAUGATT against Vmn1r233 | -2.11 (active)
64 | GGAGCAAGACAUAUAGAAATT against Spsb2 | 2.26 (active)
65 | CCCUCAUUUACUCUAGUAATT against Defb12 | 0.714
66 | GGAUCAUCUAUACAGCACATT against Tgfb1i1 | -1.85

Row | Sequence | z-score
67 | GGAAUCCUCUAAAUGACCUTT against Vmn1r174 | -1.49
68 | GGUUACUAGAUGUAUUUUGTT against Ppp3cb | -0.785
69 | GCUGCUAAUAUCAAUAACGTT against Prf1 | -0.809
70 | GGCAGACAACGUGUCACCUTT against Aldh1a3 | -0.883
71 | GCCUCCUGAAUGACCACAUTT against Klk1b27 | 2.29 (active)
72 | CGUACCAUGGUCAAGACGUTT against Tpcn1 | 0.692
73 | CGGCAACCGGCACUAUAAATT against Pnoc | 0.231
74 | GCAACUGGUGAUAAGGUGUTT against Flywch1 | 0.486
75 | GGAUCCAGAAGAGCAUCUCTT against Sap30 | -0.33
76 | GGUCCUAAAAUUUCCUCUUTT against Prdx3 | 0.854
77 | GGUCUUCUCCGAGUACUUUTT against Ap1m1 | 4.38 (active)
78 | CCUACUAAACUCAGUCUUUTT against Kap | 1.08
79 | GGAGCUGUGAGCAUUACUGTT against Cenpm | -1.89
80 | CGUGCUAAACCAAGACUUATT against Lyplal1 | 1.25
81 | CAAACUGGGUCCCAAUGAATT against Ndufa4 | 2.7 (active)
82 | GGAUGUUGUGGGAAAUGACTT against Plaat1 | -0.27
83 | CCUGAUCUUAAACAAAGAATT against 2610507B11Rik | -0.742
84 | CGCCAGAGUGCAUAGUCUUTT against Mindy2 | 1.94
85 | GGAUCAUUGUUCUCUCAAGTT against Psmg2 | 0.186
86 | GGUCAGAGGUCGACCUAUUTT against Oas1h | -2.18 (active)
87 | GGCCCUCAUGAUUGCUAUGTT against Nek8 | -0.722
88 | CCAAUUAUUAUCCAAGGGCTT against Slc16a6 | -0.0144

Row | Sequence | z-score
89 | GGGUCAAUCAGAAGCUAGGTT against Creb3l4 | -0.573
90 | GGAGGAUGAUGAGGAGGAUTT against Ppp1r1b | 2.35 (active)
91 | GAAGACUUCGUCCUAACAGTT against Ctsg | -0.195
92 | CGUGGAGAUCAUCCACUCATT against Inf2 | -2.44 (active)
93 | GGAUUAUGUAGAGGCCCAATT against Gngt2 | -2.63 (active)
94 | GGACUCCUAAUGAAUAAUCTT against Wee2 | 2.06 (active)
95 | GGUUGUACUGAGUAGCUGGTT against Slc7a4 | 0.997
96 | GGAACUGUUUCUCUUUCCUTT against Rad9a | -1.45
97 | GGUCACUGCUAAAGCCUGATT against Stoml3 | 0.864
98 | GCAACCAUCGUAGCAGAUCTT against Aaas | 1.54
99 | CCACUGGUUCACCUAUAAUTT against Psma5 | 0.092
100 | GUGUGGACAACUCCUGAGUTT against 9630041A04Rik | -1.14
101 | GGUAAAAUACUACCUGAGATT against Abca15 | -0.0103
102 | AGGUCAAUAAAGAGUGUGATT against Fam25c | -1.66
103 | GACUAAACAGAUCUUCUCUTT against Klra15 | -0.651
104 | GGGCUCCUUCCUUGAAAAGTT against Dclre1c | 0.365
105 | GGAUCAAUGCACCUUCCAATT against Gpr85 | 1.61
106 | GGUGAAGUUACAGUCAAAUTT against Nolc1 | 2.54 (active)
107 | GGGAAAAAGAACAAGAUCATT against Cep57l1 | -0.799
108 | GGAUUCAAGGAAGGCCUUCTT against Myl7 | -0.146
